Rce1 inh: yeast Rce1p protease inhibitors, primary screen, biochemical, fluorescence, cell-free homogeneous; CAAX prenyl protease 2 (Saccharomyces cerevisiae (strain ATCC 204508 / S288c)), Q03530; yeast membranes, quenched prenylated peptide cleavage fluorescence; calls only; 0.27% of 290,000 active;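 active means fall in fluorescence gain of 50% or more versus controls, with final raw signal at or below 3038400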;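 further: plate controls were neutral control wells for no effect and wells lacking membranes for full effect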
Target sequence (Q03530 whole entry, looked up): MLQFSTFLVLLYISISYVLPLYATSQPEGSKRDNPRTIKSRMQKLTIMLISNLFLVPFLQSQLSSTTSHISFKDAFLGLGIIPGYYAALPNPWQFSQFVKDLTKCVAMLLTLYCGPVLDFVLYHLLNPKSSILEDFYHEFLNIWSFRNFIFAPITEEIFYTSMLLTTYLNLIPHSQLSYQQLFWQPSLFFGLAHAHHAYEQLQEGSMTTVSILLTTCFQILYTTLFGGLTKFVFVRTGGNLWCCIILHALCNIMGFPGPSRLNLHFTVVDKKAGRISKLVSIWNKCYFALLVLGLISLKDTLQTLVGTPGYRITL
PfM18AAP inh: PfM18AAP inhibitors, malaria aminopeptidase, primary screen, biochemical, QFRET, recombinant enzyme; M18 aspartyl aminopeptidase (Plasmodium falciparum 3D7); H-Glu-NHMec fluorogenic cleavage; inhibition, % at 7.35 µM; 1.2% of 290,000 active;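 active means inhibition above the campaign mean inhibition over all tested compounds plus 3 SD, cut at about 28% in these data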;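 further: 0% = plate median of test compound wells and 100% = 2 mM ZnCl2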
Kir21 inh: inhibitors of mouse Kir2.1 inward-rectifier potassium channel; Inward rectifier potassium channel 2 (Mus musculus), P35561; HEK293-Kir2.1, FluxOR thallium flux fluorescence; stronger effect = lower value; B-score at 10 µM; 0.85% of 310,000 active; AID 1672, 2009;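 active means fluorescence ratio B-score at or below minus 3 SD of library scores, with starting-brightness B-score within 2 SD, cut at about -4.2 in these data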;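 further: channel flux triggered by added potassium and thallium sulfate stimulus; B-score of peak minus minimum fluorescence over baseline after thallium stimulus; more negative B-score means stronger Kir2.1 block with less thallium influx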
FID counter: compounds displacing fluorescent DNA intercalator, primary screen, artefact control for HCV NS3 helicase inhibitor project, biochemical, FID fluorescence; 0.17% of 290,000 active; AID 1845, 2009; DNA fluorescent intercalator displacement; inhibition, % at 7.9 µM; in the data active means inhibition above about 37%;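 further: 0% = vehicle and 100% = reference compound; higher means more ethidium bromide displaced from hairpin DNA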
* marks the source's active call; other numbers are inactive results; ! = not confirmed by another sample. Compounds with a hit are over-represented: about 2.3% of the library has one in this group of screens.

Results for Cc1ccc(NC(=S)N(CCCN(C)C)Cc2cc3cc4c(cc3[nH]c2=O)OCO4)cc1 ?
Rce1 inh: inactive; PfM18AAP inh: -2; Kir21 inh: -1.2; FID counter: 38*

What do the screens show for `O=C(Cc1cc(=O)[nH][nH]1)N/N=C/c1c(Cl)cccc1Cl`?
Rce1 inh: inactive; PfM18AAP inh: 3; Kir21 inh: -4.3*!; FID counter: -16

What do the screens show for `Cc1nc(N=C(N)N)nc2ccccc12`?
Rce1 inh: inactive; PfM18AAP inh: -2; Kir21 inh: 0.44; FID counter: 3

Results for Cc1cc(C)n(CC(=O)NC2CCCCC2C)c(=O)c1C#N (configuration not stated) ?
Rce1 inh: active; Kir21 inh: 0.33

How did Cc1ccc(-c2cnc(NCc3cc4c(cc3[N+](=O)[O-])OCO4)n2C)cc1C do in these assays?
Rce1 inh: inactive; PfM18AAP inh: 3; Kir21 inh: 1.3; FID counter: 5

How did Cc1ccc(CN2CCC(C(=O)Nc3ccc(Oc4cccnc4)cc3)CC2)cc1 do in these assays?
Rce1 inh: inactive; PfM18AAP inh: -5; Kir21 inh: -4.8*; FID counter: 19

Results for O=C(NCCc1ccccc1)c1ccc2c(=O)[nH]c3c(C(=O)NCC4CCCO4)sc(=S)n3c2c1 (configuration not stated) ?
Rce1 inh: inactive; PfM18AAP inh: 6; Kir21 inh: 0.28; FID counter: 49*

What do the screens show for `COc1ccc(CCNC(=O)c2cc3c(=O)n4ccccc4nc3n(CCCN3CCOCC3)c2=N)cc1`?
Rce1 inh: inactive; PfM18AAP inh: 5; Kir21 inh: 1.2; FID counter: 48*

What do the screens show for `O=C(NCc1nc2ccccc2[nH]1)C1=C[C@@H](c2ccc(C(F)(F)F)cc2)C[C@@H](OCc2ccc(CO)cc2)O1`?
Rce1 inh: inactive; Kir21 inh: -0.23

What do the screens show for `CCN(CC)S(=O)(=O)c1ccc(N/N=C(\C)c2ccncc2)nc1`?
Rce1 inh: inactive; PfM18AAP inh: 4; Kir21 inh: -0.83; FID counter: -19

Results for COCCNC(=S)NNC(=O)c1cc(C2CC2)nc2ccccc12 ?
Rce1 inh: inactive; PfM18AAP inh: 19; Kir21 inh: 1.2; FID counter: -10

How did CCCn1c(NCc2c[nH]c3ccccc23)nc2ccccc21 do in these assays?
Rce1 inh: inactive; PfM18AAP inh: 3; Kir21 inh: -7.4*; FID counter: 10

What do the screens show for `COc1ccc2nc(SCCOC(=O)Nc3ccc(Cl)cc3)nc(C)c2c1`?
Rce1 inh: inactive; PfM18AAP inh: -3; Kir21 inh: -5.7*; FID counter: 6

How did CCC(=O)N(C1=C(NC)C(=O)c2ccccc2C1=O)C(C)C do in these assays?
Rce1 inh: inactive; PfM18AAP inh: 1; Kir21 inh: -0.52; FID counter: -2

Results for COc1ccc(N2CCN(S(=O)(=O)c3c(C)nc4sccn4c3=O)CC2)cc1 ?
Rce1 inh: inactive; PfM18AAP inh: -5; Kir21 inh: 0.79; FID counter: -16

How did Cc1cc(C)c(NC(=O)COC(=O)c2cccc3c2C(=O)c2ccccc2C3=O)c(C)c1 do in these assays?
Rce1 inh: inactive; PfM18AAP inh: -4; Kir21 inh: 2.5; FID counter: -3

Results for COc1cc(CN2CCN(Cc3ccccc3C(F)(F)F)CC2)cc(OC)c1OC ?
Rce1 inh: inactive; PfM18AAP inh: 4; Kir21 inh: 0.04; FID counter: 23

Results for COc1cc(/C=N/Nc2ncc(C(F)(F)F)cc2Cl)cc(OC)c1OC ?
Rce1 inh: inactive; PfM18AAP inh: 1; Kir21 inh: 1.9; FID counter: -26

Results for CCOC(=O)N1CCN(C2CCCN(C(=O)c3cccc(N(C)C)c3)C2)CC1 (configuration not stated) ?
Rce1 inh: inactive; PfM18AAP inh: -8; Kir21 inh: 0.1; FID counter: -23

What do the screens show for `O=C(Nc1ccnn1C1CCN(C/C=C/c2ccccc2)CC1)c1cccc(F)c1`?
Rce1 inh: inactive; PfM18AAP inh: -5; Kir21 inh: -0.91; FID counter: 3

How did Cc1ccc(NNC(=O)Nc2ccc(Cl)cc2)nn1 do in these assays?
Rce1 inh: inactive; PfM18AAP inh: 32*; Kir21 inh: -1.3; FID counter: -2

Results for Cc1cccc(C(=O)NC(=S)NNC(=O)COc2c(C)cccc2C)c1 ?
Rce1 inh: inactive; PfM18AAP inh: 30*; Kir21 inh: 1.1; FID counter: 1

How did CCc1ccc(-c2cc(C)no2)cc1S(=O)(=O)NCCc1ccc(OC)c(OC)c1 do in these assays?
Rce1 inh: inactive; PfM18AAP inh: 1; Kir21 inh: -4.4*; FID counter: -40

From PubChem
